According to PubChem BioAssay (NCI):
The panel holds about 83,000 compounds, 20% with a hit somewhere; the sample as a whole holds those more often.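 Growth was measured after 48 h exposure to one concentration of compound in 96-well plates. Values under 10 count as active.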 Active and inactive are the calls of the source.

The molecules below were run on HL-60(TB) leukemia (assay: NCI-60 one-dose screen, 48 h (100 = growth as untreated, 0 = no growth, -100 = all killed)). Conditions: 10 µM unless noted.

SMILES | growth
Cc1cccc2nc3c(n12)C(=O)C(=O)c1ccccc1-3 | 77.4% (inactive)
Cc1cccc(NC(=O)CSc2nc3ccc([N+](=O)[O-])cc3[nH]2)c1 | 86.1% (inactive)
C=C[C@H]1C[C@@H]2C[C@@H]3[C@H]4C/C=C\C(=O)NCCCC5NC(=O)C(=C(O)/C=C/[C@@H]4CC(=O)[C@H]3[C@@H]2[C@H]1C)C5=O (stereo not given in full) | -76.5% (active)
O=C1C(Cl)=C(Cl)C(Cl)(Cl)C(Cl)C1(Cl)Cl (stereo not given) | 77.7% (inactive)
COc1ccc(-c2cc(-c3ccccc3)nc(SCCCCCCC(=O)NO)n2)cc1 | 8.06% (active)
c1csc(C2=NN3C(C2)c2ccccc2OC3c2ccncc2)c1 (stereo not given) | 97.8% (inactive)
O=S(=O)(O)C(C(I)I)S(=O)(=O)O | 109% (inactive)
COC(=O)[C@@H](OC)[C@@H]1Cc2cc3cc(OC4CC(OC5CC(O)C(O)C(C)O5)C(O)C(C)O4)c(C)c(O)c3c(O)c2C(=O)[C@H]1OC1CC(OC2CC(OC3CC(C)(O)C(O)C(C)O3)C(O)C(C)O2)C(O)C(C)O1 (stereo not given in full) | -33.5% (active)
C=CCC(O)C=C (stereo not given) | 101% (inactive)
Cc1c2ccncc2c(C)c2c1c1ccccc1n2CCCCCC(=O)O | 104% (inactive)
O=CNc1ccc2c(c1)Cc1cc([N+](=O)[O-])ccc1-2 | 17.7% (inactive)
CCCCOc1ccc(/C=C2/SC(N3CCOCC3)=NC2=O)cc1OCC | 101% (inactive)
N#C/C(=C\N1C(=O)/C(=C/c2cccc([N+](=O)[O-])c2)SC1=S)c1nc2ccccc2s1 | 94.5% (inactive)
CCCCCCCCCCN(CCCCCCCCCC)CC(=O)c1ccc2cc(Br)c3ccccc3c2c1 | -62.2% (active)
CS(=O)(=O)c1nnc(-c2ccccc2)s1 | 64.8% (inactive)
O=C(N/N=C/c1ccccc1O)c1ccccc1O | 4.12% (active)
CCOC(=O)c1cc(C(=O)c2ccc(Br)cc2)n2cc(C)cc(C)c12 | 103% (inactive)
CCN1CCN(c2ccc(NC(=O)Nc3nc4ccc(-c5ccccc5OC)cc4s3)cc2)CC1 | -74.1% (active)
COc1cc(OC)cc(-c2ccc(-c3ccc(C(=N)N)cc3)s2)c1 | -57.8% (active)
O=c1[nH]cc(/C=N\Nc2ccccc2)c(=O)[nH]1 | 0.751% (active)

SMILES | growth
COc1ccc(OC)c(-c2cc(-c3ccc(Cl)cc3)c3c(N)c(C(=O)c4ccc(Cl)cc4)sc3n2)c1 | 110% (inactive)
COc1cc2ncnc(Nc3ccc(S(=O)(=O)Nc4nccs4)cc3)c2cc1OCCCN1CCCC1 | 109% (inactive)
CCOC(=O)n1cc(C2=C(c3cn(C)c4ccccc34)COC2=O)c2ccccc21 | -23.6% (active)
Brc1ccc(Nc2csc(-c3ccccn3)n2)cc1 | 99.6% (inactive)
COc1ccc(CNc2ccc3nc(CCC4CCCCC4)[nH]c3c2)cc1 | 54.8% (inactive)
CC(C)[C@@H]1NC(=O)[C@]2(C)CSC(=N2)c2ccnc(c2)CNC(=O)C[C@@H](/C=C/CCS)OC1=O | 9.07% (active)
N#C/C(=C\c1cn(Cc2ccccc2)c2ccccc12)C(=O)Nc1ncc(Cc2ccccc2Cl)s1 | 93.1% (inactive)
CCN1CCN(c2cc(-c3cn[nH]c3-c3cc(C)cc(OC)c3)nc(-c3cccnc3)n2)CC1 | 64.9% (inactive)
Cc1cccc(C(=O)N(C(C)C)C(C)C)c1 | 99.1% (inactive)
O=C(CSc1nnc(-c2cc3c([nH]c4ccccc43)c(-c3cccc(O)c3)n2)n1-c1ccccc1)c1ccccc1 | 56.2% (inactive)
O=C1Nc2ccccc2/C1=C/C(=O)c1ccc(N2CCCCC2)cc1 | -6.32% (active)
Cc1cc(NC(=O)c2cnc(N3CCN(CCOCCOCCOCCOCCC(=O)N[C@H](C(=O)N4C[C@H](O)C[C@H]4C(=O)N[C@@H](C)c4ccc(-c5scnc5C)cc4)C(C)(C)C)CC3)cn2)c2ncccc2c1 | -21.1% (active)
CCN1CCN(c2cc(C)nc(N(CCNc3ccnc4cc(Cl)ccc34)Cc3ccc4c(c3)OCO4)n2)CC1 | -61.8% (active)
COc1cc(C(=O)n2nc(N3CCOCC3)c3cc(-n4cccc4)ccc32)cc(OC)c1OC | 61.6% (inactive)
Cc1ccc2c(c1)=C/C(=C\c1cc(-c3ccccc3)oc1O)C(=O)N=2 | 98% (inactive)
O=[N+]([O-])CC(O)c1ccccc1 (stereo not given) | 99.4% (inactive)
Cc1ccc(-c2cc(-c3cccnc3)[nH]c(=O)c2C#N)cc1 | 99% (inactive)
C=CCOc1ccc(Cl)cc1Cl | 20.5% (inactive)
COc1ccc(C(=O)CSc2nnc(-c3cc(-c4ccccc4)nc4ccccc34)o2)cc1 | 111% (inactive)
COc1ccc2nc(-c3ccc(-n4cncc4-c4ccc(OC)c(N)c4)cc3)sc2c1 | 80.7% (inactive)
